According to the supplement of paper PMC6555819:

Assays:
Assay in all cases: PBM binding z-score (relative to random genomic background probes); higher = stronger binding; sequences stand for … in GC…GCGATTGACAGCGTAGAATGAAGG
[1] = system: PPARg:RXRa DBDmut IVT, anti-RXR (DBD mutation: RXRa K156A/R161A, NR concentration 270 nM, RXRa partner concentration 90 nM)
Procedure, shortened: (§1)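 On custom Agilent 4×180K arrays, double-stranded probes with 34-nt variable regions carried direct-repeat seeds, single-nucleotide variants, half-site ablations or random human genomic background. Ligand-free nuclear receptor dimers were applied for 1 h, and binding was read with antibodies against each partner (one per run). Binding z-scores come from regression-normalized fluorescence, with the random background probes as reference.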

[2] = system: PPARg:RXRa IVT, anti-PPARg (NR concentration 270 nM, RXRa partner concentration 90 nM)
Procedure, shortened: as §1

[3] = system: PPARg DBDmut:RXRa IVT, anti-PPARg (DBD mutation: PPARg1 K132A/R137A, NR concentration 270 nM, RXRa partner concentration 90 nM)
Procedure, shortened: as §1

[4] = system: PPARg DBDmut IVT, anti-PPARg (DBD mutation: PPARg1 K132A/R137A, NR concentration 270 nM)
Procedure, shortened: as §1

[5] = system: PPARg homodimer (NR concentration 180 nM)
Procedure, shortened: as §1

[6] = system: PXR:RXRa (NR concentration 270 nM, RXRa partner concentration 90 nM)
Procedure, shortened: as §1

[7] = system: PXR homodimer (NR concentration 270 nM)
Procedure, shortened: as §1

[8] = system: RARa:RXR (NR concentration 270 nM, RXRa partner concentration 90 nM)
Procedure, shortened: as §1

[9] = system: RARa homodimer (NR concentration 270 nM)
Procedure, shortened: as §1

[10] = system: RARb:RXRa (NR concentration 270 nM, RXRa partner concentration 90 nM)
Procedure, shortened: as §1

[11] = system: RARb homodimer (NR concentration 270 nM)
Procedure, shortened: as §1

[12] = system: RARg:RXRa (NR concentration 270 nM, RXRa partner concentration 90 nM)
Procedure, shortened: as §1

[13] = system: RARg homodimer (NR concentration 270 nM)
Procedure, shortened: as §1

[14] = system: RXRa DBDmut IVT, anti-RXR (DBD mutation: RXRa K156A/R161A, NR concentration 90 nM)
Procedure, shortened: as §1

[15] = system: RXRa homodimer (NR concentration 180 nM)
Procedure, shortened: as §1

[16] = system: THRa:RXRa (NR concentration 90 nM, RXRa partner concentration 90 nM)
Procedure, shortened: as §1

[17] = system: THRa homodimer (NR concentration 90 nM)
Procedure, shortened: as §1

[18] = system: VDR:RXRa (NR concentration 270 nM, RXRa partner concentration 90 nM)
Procedure, shortened: as §1

[19] = system: VDR homodimer (NR concentration 270 nM)
Procedure, shortened: as §1

Sequence | PBM binding z-score [1] | PBM binding z-score [2] | PBM binding z-score [3] | PBM binding z-score [4] | PBM binding z-score [5] | PBM binding z-score [6] | PBM binding z-score [7] | PBM binding z-score [8] | PBM binding z-score [9] | PBM binding z-score [10] | PBM binding z-score [11] | PBM binding z-score [12] | PBM binding z-score [13] | PBM binding z-score [14] | PBM binding z-score [15] | PBM binding z-score [16] | PBM binding z-score [17] | PBM binding z-score [18] | PBM binding z-score [19]
ATCGACAGGTCGAAGGTGAGTATACCCACCCGAA | -0.979 | 1.09 | 0.369 | -0.333 | 0.63 | 0.914 | -0.44 | 1.5 | -0.439 | 1.64 | 0.661 | 1.8 | 1.51 | -0.283 | 2.37 | 0.716 | -0.432 | 0.627 | -0.198
CCTATTAGTTGAGCATAAGGGCAACCGAAGCTCG | -0.00699 | 0.0681 | -0.0638 | 0.243 | 1.36 | 0.18 | 0.549 | 0.348 | 1.39 | 1.1 | 1.42 | 0.728 | 0.652 | 0.381 | 0.162 | 1.58 | 0.923 | 0.408 | 0.43
CCTGGTAGGTCATGGTCAGCTAATCTACAGTATG | 4.25 | 5.18 | 0.295 | 0.552 | 1.94 | 2.02 | -0.0799 | 2.83 | 0.611 | 3.81 | 3.07 | 4.23 | 4.8 | 0.728 | 3.62 | 2.22 | 0.615 | 1.89 | 0.706
TCTTGTAGATGAACAGGAGGTTAAGAAAGATCGA | 1.53 | 0.277 | 0.804 | 0.789 | 0.0799 | 0.598 | -0.154 | 0.883 | 0.212 | 0.279 | 0.252 | 0.473 | 0.0838 | 0.572 | 0.784 | 0.65 | -0.383 | 0.644 | -0.297
ATCTCTAGGTAACCAAGCTCAGTGAATGCCGAAC | 2.93 | 2.13 | 1.25 | 0.885 | 0.709 | -0.105 | 0.251 | 0.193 | 0.798 | 0.0628 | -0.00643 | 0.122 | -0.0382 | -0.17 | -0.107 | 0.646 | 0.537 | -0.169 | 0.149
TCATATAGGTAAAGGCTAGGTGAAAGTCCGATCT | 3.97 | 3.25 | 0.56 | 1.28 | 0.619 | 0.508 | 0.058 | 1.09 | 1.15 | 0.844 | 0.981 | 0.769 | 0.425 | 1.27 | 0.971 | 1.3 | 0.205 | 0.546 | 0.0425
ATCTCTGGGTAAGACTCAGTTCAGTGAAGAACGC | 1.16 | 1.22 | 0.795 | 0.645 | 0.772 | 1.16 | 1.54 | 0.0495 | 0.661 | 0.293 | 0.372 | 0.252 | 0.292 | 0.0786 | -0.0436 | 0.589 | 0.517 | 0.528 | 1.27
AGAATGAGTTTATTAAGATCAGGGAATTGCGGTC | -0.196 | -0.106 | 0.457 | 0.0162 | 0.334 | 1.31 | 2.04 | 0.154 | 0.655 | 0.143 | 0.079 | -0.0299 | 0.321 | 3.88 | 0.093 | 0.265 | 0.231 | 2.08 | 3.05
CTCGAAAGGTCGTGCTCAGGTGACTATACCAAAC | 1.01 | 2.13 | -0.324 | 0.674 | 1.85 | 3.67 | 0.399 | 4.75 | 0.319 | 4 | 3.17 | 5.21 | 3.82 | 2.15 | 4.78 | 4.26 | 1.69 | 3.53 | 0.845
CGGACTGGGGCAAGGTTACCATAACGCACAGCCA | 4.9 | 5.59 | 0.588 | 0.000804 | 0.759 | 0.516 | -0.28 | 1.03 | -0.565 | 1.67 | 1.45 | 1.34 | 1.4 | -0.765 | 1.28 | 1.48 | 0.546 | 0.267 | 0.0512
ATTTCTAGGTAACAAGTTCAGTGAAAGAGAGGAC | 5.53 | 4.99 | 3.1 | 2.25 | 1.94 | 1.79 | 2.69 | 1.45 | 2.03 | 2.12 | 2.14 | 1.75 | 1.66 | 1.44 | 1.12 | 1.83 | 1.35 | 2.56 | 3.04
ATATGTAGGTTAGCTGGGGTCATTCAGACTAGGC | 6.68 | 6.23 | 2.15 | 1.68 | 2.64 | 6.34 | 4.08 | 5.73 | 1.52 | 2.96 | 3.87 | 4.18 | 2.91 | 2.27 | 5.35 | 5.18 | 3.18 | 6.27 | 5.47
TCTAGCAGGCCAGAGGGTCCCTCAAGAGGTACGG | 0.4 | -0.351 | -0.654 | -1.83 | -0.97 | -0.673 | -1.06 | -0.482 | -1.2 | -0.136 | -0.677 | -0.337 | -0.396 | -0.214 | -0.191 | -0.666 | -1.29 | -0.431 | -0.908
GGTGCTAGGTCAACTGATGGTCAGCTAAAGCTCG | 4.51 | 4.91 | -0.202 | -0.913 | 3.45 | 1.84 | 0.142 | 3.25 | 0.466 | 4.43 | 3.76 | 5.3 | 5.75 | 1.28 | 2.7 | 2.99 | 1.07 | 1.89 | 0.446
CCGACTGGGGCAGAAAGGTTAGCATACCATCCGG | 1.54 | 1.41 | -0.783 | -1.16 | -0.251 | 0.123 | -0.44 | 0.634 | 0.154 | 1.43 | 1.74 | 0.906 | 0.862 | -0.65 | 0.988 | 0.31 | -0.682 | 0.00712 | -0.346
